Rows were chosen to be rich in hits. Some 21% of all compounds tested hit in one or more screens of this group.
Pf growth 96h – inhibits malaria parasite growth, 96 h; actives 6.9% (n = 320,000); AID 504834; P. falciparum luciferase reporter growth, 96 h; Potency, µM (top dose mostly 28.7 µM), usual class: inhibitors
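96 h incubation, 37 C, 5% CO2, of luciferase-reporter P. falciparum-infected RBCs (2% hematocrit, 0.05% parasitemia final) with test compounds; endpoint luminescence.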
Shiga toxin inh – blocks Shiga toxin action in Vero cells | inhibition, % at 38.7 µM | AID 2315 | Vero cells, Shiga toxin protein synthesis inhibition reporter | actives 9.2% (n = 290,000); in the data active = inhibition mostly above about 28%, no sharp cut-off; inactive = mostly below about 43%
CHX counter – counter-screen hit for Shiga toxin inhibitors, cycloheximide | max response, % | actives 12% (n = 300,000) | cell reporter, cycloheximide protein synthesis inhibition counterscreen; in the data active = max response mostly above about 13%, no sharp cut-off; inactive = mostly below about 14%; note: read at 38.3 µM for the half of the compounds with a filed dose
Pf growth 48h – P. falciparum growth inhibition at 48 hours (one generation). P. falciparum luciferase growth in erythrocytes, 48 h. Potency, µM (series often up to 28.7 µM), most hits filed as inhibitors. actives 5.9% (n = 310,000). AID 504832
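Growth was read as firefly luciferase luminescence after a 48 h, 37 C, 5% CO2 exposure of compounds to reporter-bearing P. falciparum cultures (0.1% parasitemia, 2% hematocrit final) in Albumax-supplemented RPMI 1640.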
A number is an active result; n = inactive; u = inconclusive; x = no result shown. Unless noted, calls come from the whole dose curve; as a rule, active = well fitted inhibition curve with a large enough effect; inconclusive = small, poorly fitted or top-dose-only effect, or another doubt; inactive = no such curve, though single readings can be large or run the other way.

SMILES	Pf growth 96h	Shiga toxin inh	CHX counter	Pf growth 48h
CCN(CC)S(=O)(=O)c1ccc(OC)c(NC(=O)CSc2cc(C)ccc2C)c1	u	n	n	u
O=C(CSC1=NS(=O)(=O)c2ccccc2N1)NCCc1ccccc1	n	x	x	n
O=C(/C=C\c1ccco1)NC(=S)Nc1ccccc1O	n	64	34	n
O=C(N/N=C/c1cccc(OC(=O)c2ccco2)c1)c1ccc(F)cc1	n	26	64	n
O=C(CCCCCNC(=O)N1CCn2c1nc1ccccc12)N[C@@H](Cc1ccccc1)C(=O)O	u	n	n	n
FC(F)(F)Oc1ccccc1-c1nnc(-c2cccc(C(F)(F)F)c2)o1	n	n	n	n
Cc1cnc(C(=O)Nc2ccc(C(C)C)cc2)cn1	n	133.5	46.4	n
O=C(N=Nc1c(O)[nH]c2ccccc12)c1ccc2c(c1)OCO2	n	n	26.7	n
NC(=O)c1sc2nc(-c3ccccc3)c3c(c2c1N)CCCC3	n	n	n	n
OC1CCN(c2c3c(nc4cc(-c5ccc(Cl)cc5)nn24)CCC3)CC1	n	n	n	n
COc1cc2[nH]c(=S)nc(NCc3ccc(C)cc3)c2cc1OC	13.1µM	n	n	u
O=c1[nH]c2sc3c(c2c(=O)n1Cc1ccccc1)CCC3	n	n	n	n
Cc1c(C(=O)N(CC(C)C)c2c(N)n(Cc3ccccc3)c(=O)[nH]c2=O)sc2nc3n(c(=O)c12)CCC3	u	x	x	8.3µM
C=CCn1c(-c2cccc(OC)c2)n[nH]c1=S	n	n	n	n
CCCCc1nc2cc(C(=O)NCc3nccn3CC)ccc2o1	n	37	50	n
CN(c1ccccc1)S(=O)(=O)c1cccc(C(=O)NCCc2ccc(O)c(O)c2)c1	u	n	n	13µM
CCCn1c(SCC(=O)NCCc2ccccc2)nnc1-c1ccco1	u	n	n	n
Cc1cc(-c2ccccc2C(=O)NC2CCCCC2)on1	n	n	n	n
CCCN(CC(=O)Nc1ccccc1C)C(=O)C1CC(=O)N(c2cccc(C)c2C)C1 (stereo not drawn)	n	x	x	n
O=C(CSc1nnc(-c2ccncc2)n1-c1ccccc1)NC1CC1	n	n	n	n
CC(C)c1ccc(NC(=O)Cn2nnc(C(=O)NCc3ccc4c(c3)OCO4)c2N)cc1	9.3µM	n	n	n
CN(CC(=O)Nc1ccccc1C(F)(F)F)C(=O)c1ccc(-c2ccc(Cl)cc2)o1	2.6µM	x	x	2.9µM
CNC(=S)N1N=C(c2ccc(C)cc2)CC1c1cc(OC)ccc1OC (stereo not drawn)	n	n	n	u
Cc1cc(Cl)c2oc(C(=O)N(C)CCCCN3CCOCC3)c(C)c2c1	u	n	n	n
COc1ccc(-c2cc(-c3ccccc3)n3ncnc3n2)cc1	n	n	n	n
SMILES	Pf growth 96h	Shiga toxin inh	CHX counter	Pf growth 48h
O=C(N/N=C/c1ccc(-c2cccc([N+](=O)[O-])c2)o1)c1cccs1	u	n	13	n
O=C(O)c1ccc(CSc2nnc(-c3cccnc3)n2-c2ccc(Br)cc2)cc1	n	n	n	n
Cc1ccc(Cl)c(O)c1	n	x	x	n
CCOC(=O)c1c(O)c(Cl)c(C)[nH]c1=O	u	n	n	n
Cc1cccc(C)c1OCc1cc(C(=O)N2CCC(c3ccccc3)CC2)no1	u	100	41	n
CCCN(CCC)C(=O)Cn1ccc(=N)c2ccccc21	x	n	n	1.7µM
CCOc1ccc(CN(C)CC(=O)Nc2cccc(S(=O)(=O)N(C)c3ccccc3)c2)cc1	u	n	n	n
COc1ccc(C(=O)NC2CCN(C(=O)NCc3ccccc3)CC2)cc1	n	n	n	n
COc1ccccc1NC(=O)CC(=O)CSc1nnc(-c2ccc(C)cc2)n1C	n	n	n	12µM
O=C(COC(=O)C1(c2ccc(Cl)cc2)CCCC1)NCc1ccco1	n	n	n	n
COc1ccccc1N1CCN(C(=O)CN2C(=O)c3ccccc3S2(=O)=O)CC1	n	n	n	n
C/C(=N\NC(=O)COc1ccc(C#N)cc1)c1ccc(N2CCOCC2)cc1	n	26	n	n
CN(C)C/C=C(\c1ccc(Br)cc1)c1cccnc1	u	x	x	15µM
COc1ccc(O)c(CN2CCC(n3nccc3NC(=O)CCOc3ccccc3)CC2)c1	u	n	n	13µM
Cc1nc(-c2ccccc2Cl)sc1C(=O)/C=C/N(C)C	n	n	24	n
Cc1noc(C)c1COc1ccc(C(=O)NCc2ccccn2)cc1	9.3µM	n	n	n
Cc1ccc(-c2nc(S(=O)(=O)c3ccc(F)cc3)c(SCC(=O)NCC3CCCO3)o2)cc1 (stereo not drawn)	n	n	n	n
CCOc1cc(C2C3=C(CCCC3=O)Nc3ccc4ncccc4c32)ccc1O (stereo not drawn)	n	n	n	n
CC(C)(C)NC(=O)NC(=O)COC(=O)CNS(=O)(=O)c1ccc(Br)cc1Cl	n	n	n	n
CCOC(=O)N1CCN(C(=O)COC(=O)CNC(=O)c2ccc(OCC)c(OCC)c2)CC1	n	x	x	n
O=C(NCc1ccccc1)c1ccc(CS(=O)(=O)c2ccc(Br)cc2)o1	u	n	n	n
CS(=O)(=O)N(CC(=O)N1CCCCCC1)c1cccc([N+](=O)[O-])c1	n	x	n	n
CC(C)N(Cc1ccccc1)C(=O)/C=C/c1ccccc1[N+](=O)[O-]	n	n	n	10.4µM
c1ccc2c(CNC3CCCCCC3)c[nH]c2c1	10µM	n	n	x
COc1cc(OC)cc(-c2c(-c3cccs3)c3cc(-c4ccc5c(c4)OCCO5)ccc3n2C)c1	u	x	x	6.57µM
SMILES	Pf growth 96h	Shiga toxin inh	CHX counter	Pf growth 48h
Cn1nc(C(F)(F)F)c2cc(C(=O)Nc3ccc(F)c(Cl)c3)sc21	2.08µM	n	n	3.29µM
N#Cc1ccc(NC(=O)N2CCC(c3nc4c(nnn4Cc4cccc(Cl)c4)c(=O)[nH]3)CC2)cc1	7.4µM	n	n	u
O=C(/C=C/c1cc2ccccc2o1)c1ccccc1O	n	78	41	n
O=C1c2ccccc2NC(c2cccc(O)c2)N1O (stereo not drawn)	n	n	16.2	n
O=C(N/N=C/c1oc(O)c2ccccc12)c1ccccc1	n	62.2	n	n
O=Cc1ccc(OCc2ccc3ccccc3c2)cc1	u	x	54	n
CCN1C[C@]2(COC)CC[C@H](OC)[C@@]34C1[C@]1(OCO[C@@]15C[C@H](OC)[C@H]1C[C@@H]3[C@@H]5[C@H]1OC)[C@@H](O)[C@H]24	n	x	x	n
CCN(Cc1ccccc1)C(=O)c1ccc(CNS(=O)(=O)c2ccc(C)cc2)cc1	n	n	n	u
N=c1c(C(=O)NC2CCCCC2)cc2c(=O)n3ccccc3nc2n1CCc1ccccc1	1.7µM	n	n	1.5µM
Cc1cc(C(=O)OCC(=O)Nc2nc(-c3ccccc3)cs2)c(C)o1	n	n	n	x

Screens as filed in PubChem BioAssay.
